Source: PubChem (The Scripps Research Institute Molecular Screening Center)
Compounds with a hit are over-represented: about 2.3% of the library has one in this group of screens.
CHO-K1 Ca ag – nonselective activator or artifact in parental CHO-K1 cells | AID 602248 | Fluo-8 calcium fluorescence; scaled to maximal ATP response, vehicle zero | activation, % at 3 µM | actives 0.48% (n = 360,000); in the data active = activation above about 15%;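 note: untransfected CHO-K1 host cells lacking M1 receptor as counterscreen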
M1 PAM – positive allosteric modulators of human M1 muscarinic receptor. CHO-K1 hM1, Fluo-8 calcium fluorescence, ACh EC20; 0% = ACh EC20, 100% = maximal ACh. activation, % at 3 µM. P11229. actives 0.088% (n = 360,000); in the data active = activation above about 19%, passing the limit was not always enough
Target sequence (P11229 whole entry, looked up): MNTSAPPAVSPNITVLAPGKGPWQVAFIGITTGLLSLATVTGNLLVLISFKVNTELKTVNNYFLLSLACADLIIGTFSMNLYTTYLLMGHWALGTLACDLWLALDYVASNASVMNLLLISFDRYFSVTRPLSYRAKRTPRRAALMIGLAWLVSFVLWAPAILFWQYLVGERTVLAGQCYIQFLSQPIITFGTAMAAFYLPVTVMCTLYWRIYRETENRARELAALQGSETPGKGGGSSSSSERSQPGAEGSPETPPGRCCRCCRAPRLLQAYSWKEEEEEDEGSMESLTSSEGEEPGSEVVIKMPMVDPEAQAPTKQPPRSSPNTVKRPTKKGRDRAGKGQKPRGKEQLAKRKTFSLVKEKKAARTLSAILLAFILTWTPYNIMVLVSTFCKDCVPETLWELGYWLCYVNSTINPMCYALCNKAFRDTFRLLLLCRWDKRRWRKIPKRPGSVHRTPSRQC
CHRM1 antagonist – blocks human M1 muscarinic receptor; P11229; CHO-K1 hM1, Fluo-8 calcium fluorescence, ACh EC80 antagonist; inhibition, % at 3 µM; actives 1.3% (n = 360,000);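 active = percent inhibition above its own plate's cutoff, namely the mean of that plate's compound wells plus 3 SD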;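 note: peak over basal fluorescence ratio during 140 s after agonist addition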
CHO-K1 Ca PAM – counter-screen for M1 PAMs: effect in parental CHO-K1 cells; activation, % at 3 µM; AID 602247; ATP EC20, Fluo-8 calcium fluorescence; 0% at ATP EC20, 100% at ATP max; actives 0.02% (n = 360,000);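 active = activation above the run cutoff, the mean activation of all test compounds plus 3 SD, cut at about 40% in these data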;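 note: peak over basal fluorescence ratio in a 140 s read after ATP addition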
CHO-K1 Ca antag – counter-screen for M1 antagonists: effect in parental CHO-K1 cells; ATP-induced calcium, Fluo-8 fluorescence; inhibition, % at 3 µM; actives 0.6% (n = 360,000); AID 602250;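 active = inhibition above a per-plate cutoff, the plate's mean sample inhibition plus 3 SD, cut at about 24% in these data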
M1 ag – agonists of human M1 muscarinic receptor; AID 588814; activation, % at 3 µM; P11229; CHO-K1 hM1, Fluo-8 calcium fluorescence, agonist mode; 0% DMSO, 100% acetylcholine EC100; actives 0.33% (n = 360,000);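 active = activation above the run's mean compound activation plus 3 SD, cut at about 16% in these data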;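 note: peak over basal fluorescence ratio within a 140 s kinetic read after compound addition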
Large screens that a line does not name were inactive.

CCOC(=O)c1cccc(N2CC3CNC(=O)C2(C(=O)OC)N3C)c1 (centres undefined)	none
CC(Sc1nc(N)cc(=O)[nH]1)C(=O)Nc1sc2c(c1C#N)CCCC2 (centres undefined)	CHO-K1 Ca antag 30
COc1ccc(-n2nc(C(=O)NCC(=O)N3CCN(Cc4ccc5c(c4)OCO5)CC3)c3ccccc3c2=O)cc1OC	CHRM1 antagonist 41
Nc1ccc(S(=O)(=O)Nc2nc(-c3ccccc3)cc(-c3ccccc3O)n2)cc1	M1 ag 20.3
COc1ccc(C(=O)Nc2ccc(OCC(=O)N3CCOCC3)cc2)c(OC)c1OC	none
CCCCn1nnnc1NCc1ccc(N2CCCC2)cc1	CHRM1 antagonist 90.5
CCCCC(=O)NC(=S)NNC(=O)c1ccc(Cl)cc1Cl	CHO-K1 Ca ag 26, M1 ag 25
C[C@@H]1CN([C@@H](C)CO)C(=O)c2cc(Br)cnc2O[C@@H]1CN(C)S(=O)(=O)c1ccc(F)cc1	none
Cn1c(=O)c2[nH]c(Cc3cccc(O)c3)nc2n(C)c1=O	none
CCOc1cc(CN2CCCC(C(=O)c3cccc(C(F)(F)F)c3)C2)ccc1O (centres undefined)	CHRM1 antagonist 32.2
CCC1CCCCN1S(=O)(=O)c1ccc(S(=O)(=O)N(Cc2cccs2)C2CC2)cc1 (centres undefined)	CHRM1 antagonist 63
N#Cc1ccc(CN(Nc2ccccc2)c2ccccc2)cc1	CHO-K1 Ca antag 29.2
O=S(=O)(c1ccc(Cl)cc1)N1CCN(C(=S)Nc2ccccc2F)CC1	CHO-K1 Ca ag 17
Cc1cnc2ncc3sccc3c2c1	none
COc1ccc(C(=O)C2CCN(C(=O)Nc3ccc(C)cc3)CC2)cc1	CHO-K1 Ca ag 19
O=C1NC[C@@H](CCCCN2C[C@H](Cc3ccc(O)cc3)N(CCC3CCCCC3)C(=O)C2=O)N(CCC2CCCCC2)C1=O	none (no result: M1 PAM, CHRM1 antagonist, M1 ag)
Cc1ccc(NC(=O)c2snc3ccc(Cl)cc23)cc1C	none
CN(C)c1ccc(NC(=O)Nc2nc(C(N)C3CCCCC3)cs2)cc1 (centres undefined)	none
Oc1ccccc1N1CCN(C(=S)NCCc2ccccc2)CC1	CHO-K1 Ca antag 28
Cc1cc2oc(=O)cc(CN3CCCCC3C)c2cc1C(C)C (centres undefined)	none
O=C(CSc1nnc2n1CCCN2)c1ccc(Cl)cc1	none
COc1ccc(CN2CCC(CO)(Cc3cccc(C(F)(F)F)c3)CC2)cc1Cn1cccn1	CHRM1 antagonist 23.4
O=C(CCS(=O)(=O)c1cc(Br)cc2c1N(C(=O)C1CC1)CC2)N1CCN(c2ccccn2)CC1	none
OC(COC(c1ccccc1)c1ccccc1)CN1CCN(c2ccccn2)CC1 (centres undefined)	CHRM1 antagonist 42
CN(C)c1ccc(/C=N/NC(=O)CNC(=O)c2ccc3c(c2)OCCO3)cc1	none
COc1ccc(-c2cc(=O)c3ccc(O)cc3o2)cc1	M1 PAM 24
COC(=O)C1CC(O)CN1C(=O)Nc1cccc(C(F)(F)F)c1 (centres undefined)	CHO-K1 Ca antag 29
c1ccc(C(CN2CCCCC2)Oc2ccccn2)cc1 (centres undefined)	CHRM1 antagonist 83
CCCCn1c(N)c(N(Cc2ccccc2OC)C(=O)C(C)Oc2cccc(Cl)c2)c(=O)[nH]c1=O (centres undefined)	none
CSc1ncnc2c1ncn2CCCN1CCN(c2ncccn2)CC1	CHRM1 antagonist 31
C=CCn1c(SCCOC)nc2c1c(=O)[nH]c(=O)n2C	none
COc1ccc(NC(=O)C2Cc3c(-c4ccc(Cl)cc4)ccnc3O2)cc1OC (centres undefined)	none
OCCN(Cc1cccnc1)Cc1ccccn1	CHRM1 antagonist 58.7
O=C(NNC(=O)c1ccccc1O)c1ccc(Cl)c(S(=O)(=O)N2CCc3ccccc32)c1	CHRM1 antagonist 38, CHO-K1 Ca antag 40
O=c1[nH]ncc(N2CCN(Cc3ccccc3)CC2)c1Cl	CHO-K1 Ca antag 26
N#C/C(=C/c1cccc(O)c1)C(=O)NCc1ccc(Cl)cc1	CHRM1 antagonist 28, M1 ag 17
Cc1nc2c(OCc3ccc(C(F)(F)F)cc3)cccn2c1N(C)C(=O)CCC1CCCC1	none
O=C1COc2ccc(S(=O)(=O)CCC(=O)N3CCN(c4ccccc4)CC3)cc2N1	none
O=C(CSc1nnc(-c2cccnc2)n1-c1ccccc1)NCc1ccc2c(c1)OCO2	CHO-K1 Ca antag 24.0
CC(C)c1ccc(C(C)NC(=O)C2CCCC2)cc1 (centres undefined)	none
O=C(Nc1ccc(Cl)cc1)Nc1ccc2c(c1)OCO2	CHRM1 antagonist 36
CC(C)(C)OC(=O)N[C@H](C(=O)OC(C)(C)C)c1ccc2ccccc2c1	none
Cc1ccc(S(=O)(=O)N2CCCCC2)cc1NC(=O)CSc1nnc(C2CC2)n1C	none
O=[N+]([O-])c1ccc(Oc2ccc(S(=O)(=O)Nc3ccccc3)cc2)cc1	CHO-K1 Ca ag 18.9, CHRM1 antagonist 41.6, CHO-K1 Ca antag 29.3, M1 ag 19.4
Cc1ccc(CNC(=O)c2ccc(Cl)cc2[N+](=O)[O-])cc1	CHO-K1 Ca antag 26
COc1ccc(CCNS(=O)(=O)c2ccc(Br)cc2)cc1	none
COc1ccc(C[C@H]2CN3C(=NC[C@H]3C)N2CCNC(=O)c2ccc(C)c(Br)c2)cc1	CHRM1 antagonist 76
O=C(c1cccc(S(=O)(=O)N2CCOCC2)c1)N1CCN(C/C=C/c2ccccc2)CC1	CHRM1 antagonist 98
CCCN(CC(=O)Nc1ccccc1C)C(=O)CCCNC(=O)c1ccc(Cl)cc1	none
CCc1ccc(OCC(=O)NC(C)C)cc1	none
COc1ccccc1C(CNC(=O)c1ccc(-c2ccccc2Cl)o1)N1CCCC1 (centres undefined)	CHRM1 antagonist 84
CC(=O)c1c(C)[nH]c(C(=O)N(C)CC(=O)Nc2ccc(Cl)c(C(F)(F)F)c2)c1C	none
CCOc1ccc(-n2nc3c(=O)n(CCN4CCCCC4)nc(C)c3c2C)cc1	CHRM1 antagonist 30.5
